In assay [1] the test system is Human papillomavirus type 1a protein E7 (residues 44-93). Kind of assay: small molecules binding HPV E7 44-93 – biochemical, small-molecule microarray, residues 44-93, 635 nm fluorescence, primary screen (AID 1108).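 Note: E7 fragment applied at 1 µg/mL in TBST for 1 h at 4 C; score combines spot fluorescence with its signal to noise ratio.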 As to conditions: fluorescence 635 nm, higher = more signal.
Assay [2] can be described thus: hepatitis C replication reporter changes, two-sided – Huh7 cells, luciferase reporter, HCV replication inhibitor project, primary screen (AID 1109).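 Note: huh7 hepatoma cells harbouring a luciferase neomycin HCV replicon reporter; luciferase luminescence as measure of HCV replicon replication; test concentration not given here.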 As to conditions: Huh7 HCV replicon luciferase reporter, 48 h; higher = more signal. In general terms: A reporter such as luciferase makes a cellular process visible.
Assay [3] has as its target Left-right determination factor 2 (Homo sapiens) (UniProt O00292). Kind of assay: small molecules binding LEFTY2 protein – biochemical, small-molecule microarray, 635 nm fluorescence scan, primary screen (AID 1110). As to conditions: higher = more signal.
In assay [4] the target is Calmodulin-1 (Homo sapiens) (UniProt P0DP23). Briefly: small molecules binding calmodulin-1 with EGTA – biochemical, small-molecule microarray, Cy5-labelled CALM1, profiling panel (AID 1111).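 Note: labelled calmodulin applied in Tris saline Tween buffer holding calcium plus EGTA and DTT.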 The conditions noted are these: Cy5-CALM1 binding fluorescence, higher = more signal.
Assay [5] shares this target. Kind of assay: small molecules binding Ca-loaded calmodulin-1 – biochemical, small-molecule microarray, Cy5-labelled CALM1, plus calcium, artefact control for SMM control-protein annotation, profiling panel (AID 1112).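 Note: score merges spot fluorescence with signal to noise from triplicate slides.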 As to conditions: Cy5-CALM1 binding fluorescence, higher = more signal.
The nature of assay [6]: probe aWnt5a binding to arrayed compounds – biochemical, biotinylated probe, 635/667 nm fluorescence, primary screen (AID 1113).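 Note: score merges 667 nm fluorescence intensity with signal-to-noise per printed feature.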 As to conditions: small-molecule microarray, higher = more signal.
A short description of assay [7]: probe aShh binding to arrayed compounds – biochemical, biotinylated probe, 635/667 nm fluorescence, primary screen (AID 1114).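 Note: probe is biotin-labelled aShh protein from a stem cell growth factor screen; measures binding of labelled protein to compounds printed on the slide; score merges feature fluorescence at 667 nm with signal-to-noise.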 As to conditions: small-molecule microarray, higher = more signal.
Assay [8] can be described thus: probe aNog binding to arrayed compounds – biochemical, biotinylated probe, 635/667 nm fluorescence, primary screen (AID 1115).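 Note: probe is biotinylated aNog protein used at 0.15 µg/mL for 1 h at 4 C; z-score combines 667 nm fluorescence of each spot with its signal to noise.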 As to conditions: small-molecule microarray, higher = more signal.
In assay [9] the target is Torsin-1A-interacting protein 1 (Homo sapiens) (UniProt Q5JTV8). Briefly: compound microarray binding of lysate hLAP1 – cell lysate, small-molecule microarray, COS7 lysate, 635/667 nm fluorescence, primary screen (AID 1116). The conditions noted are these: 635 nm fluorescence, higher = more signal.
Chain of Torsin-1A-interacting protein 1 (Homo sapiens) (Q5JTV8 whole entry, looked up): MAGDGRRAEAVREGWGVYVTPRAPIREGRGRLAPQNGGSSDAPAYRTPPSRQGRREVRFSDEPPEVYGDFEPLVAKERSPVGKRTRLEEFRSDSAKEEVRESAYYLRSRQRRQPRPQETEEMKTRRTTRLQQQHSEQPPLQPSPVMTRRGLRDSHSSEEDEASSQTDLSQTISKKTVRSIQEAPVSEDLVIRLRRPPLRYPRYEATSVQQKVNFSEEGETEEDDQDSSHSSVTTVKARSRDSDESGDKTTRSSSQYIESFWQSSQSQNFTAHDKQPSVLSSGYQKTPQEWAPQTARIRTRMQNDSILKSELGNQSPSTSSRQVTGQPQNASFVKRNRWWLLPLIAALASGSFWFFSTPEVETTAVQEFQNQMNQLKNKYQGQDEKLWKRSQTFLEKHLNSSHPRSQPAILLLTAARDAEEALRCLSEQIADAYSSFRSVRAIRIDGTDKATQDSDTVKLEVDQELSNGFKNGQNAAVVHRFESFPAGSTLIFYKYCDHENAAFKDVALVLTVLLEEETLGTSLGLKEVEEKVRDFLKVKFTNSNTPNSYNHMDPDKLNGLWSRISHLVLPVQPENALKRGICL
The target in assay [10] is Alpha-bungarotoxin (Bungarus multicinctus) (UniProt P60615). Briefly: compounds binding labelled alpha-BTX control protein – biochemical, small-molecule microarray, Alexa647 label, 635/667 nm fluorescence, artefact control for SMM control protein annotation, profiling panel (AID 1117). The conditions noted are these: alpha-BTX-A647 binding fluorescence, higher = more signal.
Chain of Alpha-bungarotoxin (Bungarus multicinctus) (P60615 whole entry, looked up): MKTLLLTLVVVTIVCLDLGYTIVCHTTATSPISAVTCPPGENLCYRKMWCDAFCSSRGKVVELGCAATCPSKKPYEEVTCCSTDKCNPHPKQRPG

For a further assay, the target named is Albumin (Bos taurus) (UniProt P02769). Kind of assay: compounds binding labelled BSA control protein – biochemical, small-molecule microarray, Alexa647 label, 635/667 nm fluorescence, artefact control for SMM control protein annotation, profiling panel (AID 1118).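 Note: score merges 667 nm emission intensity and signal-to-noise per printed compound spot.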 As to conditions: BSA-A647 binding, fluorescence 635 nm, higher = more signal.
Chain of Albumin (Bos taurus) (P02769 whole entry, looked up): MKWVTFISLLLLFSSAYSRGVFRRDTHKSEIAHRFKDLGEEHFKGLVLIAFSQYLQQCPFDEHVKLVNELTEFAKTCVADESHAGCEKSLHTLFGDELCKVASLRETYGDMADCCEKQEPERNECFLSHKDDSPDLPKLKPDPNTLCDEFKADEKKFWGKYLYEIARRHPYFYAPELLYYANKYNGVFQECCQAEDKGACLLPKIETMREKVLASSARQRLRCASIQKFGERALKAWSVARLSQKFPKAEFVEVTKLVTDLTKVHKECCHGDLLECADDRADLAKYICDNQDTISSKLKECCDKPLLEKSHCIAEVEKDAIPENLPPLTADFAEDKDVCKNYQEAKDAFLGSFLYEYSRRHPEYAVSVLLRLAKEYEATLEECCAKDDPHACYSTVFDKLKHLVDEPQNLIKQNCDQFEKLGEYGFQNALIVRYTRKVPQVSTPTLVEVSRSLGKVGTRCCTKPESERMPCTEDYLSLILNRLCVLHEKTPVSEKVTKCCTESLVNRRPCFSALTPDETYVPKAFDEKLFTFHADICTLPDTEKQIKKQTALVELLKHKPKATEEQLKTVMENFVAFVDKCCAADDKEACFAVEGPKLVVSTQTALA
The nature of assay [11]: probe aXIP binding to arrayed compounds – biochemical, NeuroSMM set, 635/667 nm fluorescence, primary screen (AID 1119).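 Note: probe is the protein aXip251-270 applied at 1 µg/mL to compound-printed slides; binding of probe to printed compounds measured as 667 nm fluorescence plus signal to noise.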 The conditions noted are these: small-molecule microarray, higher = more signal, called active from +8 up or from −8 down.
Assay [12] can be described thus: probe aNOTCH3 binding on compound microarray – biochemical, small-molecule microarray, 635/667 nm fluorescence, primary screen (AID 1120).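 Note: probe is a biotin-tagged antibody raised against NOTCH3 rather than NOTCH3 protein; score merges spot fluorescence near 667 nm with spot signal to noise.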 As to conditions: higher = more signal.
The nature of assay [13]: probe aNOTCH2 binding on compound microarray – biochemical, small-molecule microarray, 635/667 nm fluorescence, primary screen (AID 1121).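 Note: score merges feature fluorescence read at 667 nm with its signal to noise.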 As to conditions: higher = more signal.
The target in assay [14] is Carbonic anhydrase 2 (Homo sapiens) (UniProt P00918). Kind of assay: compounds binding carbonic anhydrase 2 – biochemical, small-molecule microarray, Alexa647-labelled CAII, profiling panel (AID 1122). As to conditions: CAII-A647 binding fluorescence, higher = more signal.
Assay [15] is described as follows: COS7 lysate on small-molecule microarray, probe aHis, 635 nm (AID 1123).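 Note: z-score combines 667nm fluorescence intensity with signal-to-noise per printed compound spot.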 The conditions noted are these: COS7 cell lysate, fluorescence, higher = more signal.
Assay [16] is described as follows: probe aLAP1 signal on lysate-treated microarray – cell lysate, small-molecule microarray, COS7 lysate, primary screen (AID 1124).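 Note: lysate comes from COS7 cells expressing LAP1 and is applied at 0.3 µg/mL; score merges spot fluorescence near 667 nm with signal-to-noise over triplicate slides.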 As to conditions: probe aLAP1, fluorescence, higher = more signal.
Another assay has as its system Sam68 (KHDRBS1). Kind of assay: compounds binding KHDRBS1 protein – biochemical, small-molecule microarray, 635 nm fluorescence, primary screen (AID 1125).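 Note: score merges 667 nm channel intensity with signal to noise over triplicate slides.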 As to conditions: higher = more signal.
Assay [17] concerns Chordin-like protein 2 (CHRDL2). Kind of assay: compounds binding chordin-like 2 – biochemical, small-molecule microarray, 635 nm fluorescence, primary screen (AID 1126).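 Note: printed compound slides probed with Chrdl2 protein at 4 µg/mL for 1 h at 4 C; score merges 667 nm emission intensity with signal to noise over three replicate slides.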 As to conditions: fluorescence 635 nm, higher = more signal.
In assay [18] the target is Concanavalin-A (Canavalia ensiformis) (UniProt P02866). Kind of assay: compounds binding concanavalin A lectin – biochemical, small-molecule microarray, Alexa647 label, 635 nm, artefact control for SMM control protein annotation, primary screen (AID 1127).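 Note: z combines 667 nm emission intensity with signal-to-noise across three replicate slides.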 As to conditions: ConA-A647 binding fluorescence, higher = more signal.
Chain of Concanavalin-A (Canavalia ensiformis) (P02866 whole entry, looked up): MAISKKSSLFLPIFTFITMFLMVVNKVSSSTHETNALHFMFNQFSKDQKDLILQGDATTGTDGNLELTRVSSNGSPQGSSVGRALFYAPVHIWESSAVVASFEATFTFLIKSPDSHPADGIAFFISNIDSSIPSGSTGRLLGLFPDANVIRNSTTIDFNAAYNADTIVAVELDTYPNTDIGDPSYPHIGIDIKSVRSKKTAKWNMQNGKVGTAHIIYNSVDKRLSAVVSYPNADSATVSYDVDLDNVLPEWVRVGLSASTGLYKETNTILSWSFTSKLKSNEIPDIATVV

Molecules are shown by their SMILES. Calls of active or inactive are those of the source.

Chain of Left-right determination factor 2 (Homo sapiens) (O00292 whole entry, looked up): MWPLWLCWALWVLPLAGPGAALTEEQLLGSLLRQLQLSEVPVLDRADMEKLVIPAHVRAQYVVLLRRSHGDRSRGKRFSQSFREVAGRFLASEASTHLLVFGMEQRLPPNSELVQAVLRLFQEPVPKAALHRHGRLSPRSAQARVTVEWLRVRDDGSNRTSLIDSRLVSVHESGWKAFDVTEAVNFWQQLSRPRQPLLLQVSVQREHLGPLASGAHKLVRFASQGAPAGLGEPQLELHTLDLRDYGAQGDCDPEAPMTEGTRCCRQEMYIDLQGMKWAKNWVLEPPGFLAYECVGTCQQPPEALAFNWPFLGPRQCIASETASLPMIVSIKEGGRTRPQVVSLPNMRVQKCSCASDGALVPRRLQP

In the case of `CN1C=C(C(=O)OCCS(C)(=O)=O)C(C(=O)OCCS(C)(=O)=O)=CC(CCCO)=CC1c1ccc(CN2CCCC2)cc1` (stereo not given), the composite z-score in assay [1] was 1.45; in [3], 0.595; in assay [4], 0.693; in assay [5] it was -0.551; in assay [6], -0.0087; in [7], 0.261. Also, the composite z-score in assay [8] was 0.827; in assay [9], 0.51; in [10], 0.745; in the assay with Albumin (Bos taurus), 0.676; in assay [12], 0.405; in assay [13], -0.146. Also, the composite z-score in assay [14] is 0.746; in assay [15], 1.87; in assay [16], -0.197; in the assay on Sam68 (KHDRBS1), 1.3; in assay [17] it was 0.369; in assay [18] it was 0.907. The compound further came in with a z-score in [2] of -1.36. The composite Z-score in assay [11] was 0.48 (inactive).

On to `NCCCC[C@@H]1NC(=O)[C@H]2C[C@@H](C(=O)NCc3ccc(F)cc3)[C@@H](c3ccc(O)cc3)N2C1=O`, for which the composite z-score is 1.18 in assay [1]; 0.567 in assay [3]; 1.17 in assay [4]; 0.428 in [5]; -0.0161 in assay [6]; 0.452 in [7]. For the same compound, the composite z-score in assay [8] is -0.171; in assay [9], 2.33; in assay [10] it was 1.26; with Albumin (Bos taurus), -0.135; in [12], 0.125; in assay [13] it was -0.0531. For the same compound, the composite z-score in [14] was 0.738; in assay [15], 2.18; in assay [16], 0.313; in the assay with Sam68 (KHDRBS1) it was 1.19; in assay [17], 0.521; in assay [18], 1.13. Also, the z-score in assay [2] was -0.0038. Moreover, the composite Z-score in assay [11] is 0.744 (inactive).

On to `O=C1OCCC=C[C@H]2OC34C=CCN(c5ccc(Cl)cc5)C(=O)[C@H]3N(CCO)C(=O)[C@@H]4C12` (stereo not given in full), for which the composite z-score in assay [1] is -0.646; in [3], -1.34; in assay [4] it was -0.585; in [5], -0.1; in assay [6] it was -0.239; in assay [7], -0.262. Besides, the composite z-score in [8] is -0.274; in [9], -0.855; in [10], -0.957; with Albumin (Bos taurus) it was 0.597; in assay [12] it was -0.406; in [13] it was -0.189. Besides, the composite z-score is 0.859 in assay [14]; -0.387 in assay [15]; -0.419 in assay [16]; -0.914 with Sam68 (KHDRBS1); -0.291 in assay [17]; -0.648 in assay [18]. In assay [2], the z-score was 0.318. Further, in [11], the composite Z-score is 0.359 (inactive).

For `O=C(NCC(F)(F)F)[C@@H]1c2ccccc2C(=O)N(CC23CC4CC(CC(C4)C2)C3)[C@H]1c1ccc(CO)cc1`, the composite z-score in assay [1] was 1.02; in assay [3], 0.355; in assay [4], 0.579; in assay [5], -0.715; in [6] it was -0.0398; in assay [7], 0.136. The composite z-score in assay [8] was -0.222; in [9], 0.613; in [10], -0.523; with Albumin (Bos taurus), 0.15; in assay [12], 0.0981; in [13] it was -0.147. In addition, the composite z-score was found to be 0.25 in assay [14]; 0.699 in assay [15]; 0.622 in assay [16]; 1.27 in the assay on Sam68 (KHDRBS1); 0.162 in assay [17]; 0.734 in assay [18]. In [2], the z-score was -1.83. Besides, the composite Z-score in [11] is 0.251 (inactive).

In the case of `COc1ccc(CCNC(=O)[C@@]2(C)c3ccccc3C(=O)N(Cc3cc(C(F)(F)F)cc(C(F)(F)F)c3)[C@H]2c2ccc(CO)cc2)cc1`, the composite z-score in [1] is 1.28; in assay [3], 0.0779; in assay [4], 1.33; in [5], -0.228; in assay [6], -0.152; in assay [7] it was -0.0669. For the same compound, the composite z-score in assay [8] was 0.242; in [9], 0.548; in [10] it was -0.183; with Albumin (Bos taurus), 0.0386; in assay [12] it was -0.179; in assay [13] it was -0.161. Further, the composite z-score in assay [14] came to 0.643; in assay [15] it was 2.41; in assay [16] it was 0.558; in the assay with Sam68 (KHDRBS1) it was 1.13; in assay [17], 0.394; in assay [18] it was 0.308. Also, the z-score in assay [2] is -2.25. For the same compound, in assay [11], the composite Z-score is 0.793 (inactive).

Values taken from PubChem BioAssay.
